tim10-1 inh – growth inhibitors of tim10-1 mutant yeast, primary screen, luminescence, uHTS. inhibition, % at 20 µM. AID 463190, 2010. S. cerevisiae tim10-1 ts strain growth, BacTiter-Glo, 24 h. 330,000 tested, 2.2% active;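 active = inhibition of at least 40%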;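 note: mutant grown at 25 °C; 0% = DMSO wells with yeast and 100% = wells holding no yeast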
NLRP3 yeast inh – NALP3 inflammasome inhibitors in reconstituted yeast, primary screen, luminescence, uHTS | Yeast reconstituted NLRP3/ASC/caspase-1, beta-gal luminescence, 24 h | inhibition, % at 10 µM | 330,000 tested, 0.39% active;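 active = inhibition of 50% or more; inactive = inhibition below 50%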;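 note: plate controls were induced DMSO wells for no effect and uninduced yeast grown without galactose for full effect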
V-ATPase pHluor – regulators of yeast V-ATPase proton pumping, primary screen, pHLuorin cytosolic pH fluorescence; S. cerevisiae; response, % at 10 µM; 350,000 tested, 0.37% active; in the data active = response mostly above about 7.3%, no sharp cut-off; inactive = mostly below about 5.4%; note: actives read high
NALP1 yeast inh – NALP1 inflammasome inhibitors in reconstituted yeast, colorimetric, S. cerevisiae, triplicate retest. AID 2071, 2009. 280,000 tested, 0.61% active. inhibition, % at 10 µM. S. cerevisiae NALP1/ASC/caspase-1 growth, X-gal OD620, 72 h; in the data active = inhibition mostly above about 24%, no sharp cut-off; inactive = mostly below about 32%
TIM10 inh – growth inhibitors of isogenic TIM10 control yeast, primary screen, counter-screen for tim10-1 yeast inhibitor project, luminescence, uHTS. S. cerevisiae TIM10 strain growth, BacTiter-Glo luminescence, 24 h. inhibition, % at 10 µM. 330,000 tested, 1.4% active. AID 463195, 2010;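 active = inhibition of 40% or more at the single tested concentration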;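 note: wild-type TIM10 isogenic control strain grown at permissive 25 °C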
tim23-1 inh – growth inhibitors of tim23-1 mutant yeast, primary screen, luminescence, uHTS | S. cerevisiae tim23-1 growth, BacTiter-Glo luminescence, 24 h | inhibition, % at 20 µM | 330,000 tested, 1.3% active;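 active = growth inhibition of the mutant yeast at or above 50%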;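 note: temperature-sensitive mutant grown at 25 °C; plate controls were DMSO-treated mutant yeast for no effect and medium wells lacking yeast for full effect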
tim10 confirm – growth inhibitors of wild-type TIM10 yeast, confirmation, counter-screen for tim10-1 synthetic lethality project, single concentration, luminescence, S. cerevisiae. inhibition, % at 10 µM. 4,600 tested, 63% active. shares compounds with TIM10 inh. S. cerevisiae tim10 strain growth, BacTiter-Glo luminescence, 24 h;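 active = inhibition of yeast growth at or above a set limit in either of two replicates at 10 µM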;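 note: this counterscreen used the strain with wild-type TIM10; 0% = yeast with DMSO and 100% = medium wells lacking yeast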
An asterisk follows results filed as active; nt = no result given. An excerpt weighted towards active compounds, which were near 4.2% of everything screened.

SMILES | tim10-1 inh | NLRP3 yeast inh | V-ATPase pHluor | NALP1 yeast inh | TIM10 inh | tim23-1 inh | tim10 confirm
Cc1csc(=O)n1CCC(=O)OCc1nnc(-c2ccc([N+](=O)[O-])cc2)o1 | 24 | 19 | 0 | nt | 4 | 8 | nt
COc1cc(CCc2ccccc2)c(C(=O)O)c(O)c1CC=C(C)C | nt | nt | -3 | nt | nt | nt | nt
CCOC(=O)C1CCN(S(=O)(=O)c2ccc(Cl)cc2OC)CC1 | 17 | 17 | 1 | 11 | 9 | 17 | nt
COc1ccc(OCC(=O)Nc2nc3ccccc3[nH]2)cc1 | -42 | 14 | 5 | -18 | -3 | -8 | nt
N/C(=N\OC(=O)c1ccco1)c1ccccc1 | 14 | 9 | 2 | 1 | 9 | 21 | nt
COc1ccc(/C=N/Nc2ncnc3scc(-c4ccccc4)c23)cc1OC | 32 | 7 | -1 | 8 | 58* | 26 | 44*
CCCCCNC(=O)c1ccc2c(=O)n(CCOC)c(=O)[nH]c2c1 | 6 | 10 | -2 | 6 | -9 | 11 | nt
O=C(NCCN1CCCC1)C1CC(=O)N(C2CCCCC2)C1 (configuration not stated) | 2 | -5 | 3 | 3 | -8 | 21 | nt
Cn1c(O)c(C2=c3ccccc3=NC2=O)sc1=Nc1ccc(Cl)cc1 | 27 | 9 | -1 | 18 | 49* | 11 | 18
CC(C)(C)n1nnnc1C(c1cccs1)N(Cc1ccc(Cl)cc1)CC1CCCO1 (configuration not stated) | 35 | 3 | -1 | 10 | 41* | 41 | -19
CCCOc1ccc(CC(=O)NNC(=S)Nc2ccccc2)cc1Br | 31 | 20 | 6 | -15 | 46* | 42 | 27*
COc1cc(/C=N/NC(=O)COc2ccccc2C)ccc1OC(=O)c1cccs1 | 30 | -2 | -2 | 17 | 43* | 28 | 41*
COc1ccc(C(=O)N2CC(=O)N(CCc3ccccc3)C(=O)C2)cc1OC | 5 | 14 | 2 | 5 | -7 | 11 | nt
O=C(NCCc1ccccc1)c1ccccc1NC(=O)C1CCCO1 (configuration not stated) | -1 | 9 | 1 | 13 | 6 | -5 | nt
Cc1cc(C)cc(C(=O)NC(CC(N)=O)c2ccc(N3CCN(c4ccccc4)CC3)c([N+](=O)[O-])c2)c1 (configuration not stated) | -1 | 8 | 4 | 17 | 49* | 6 | -5
Cn1c(/C(C#N)=C/c2cccc(O)c2)nc2ccccc21 | 39 | 11 | -2 | 41* | 43* | 42 | 36*
COc1ccc(-c2cc(-c3ccc(OC)cc3)nc(-c3ccc4c(c3)NC(=O)CO4)c2)cc1 | 20 | 8 | 1 | 2 | 41* | 18 | -4
CSc1nc2ccc(NS(=O)(=O)c3ccccc3F)cc2s1 | 22 | 17 | -2 | 16 | 24 | 35 | nt
c1ccc(-n2nnnc2Sc2ncnc3sc4c(c23)CCCC4)cc1 | 34 | 4 | 1 | 24 | 44* | 22 | 23
Cc1nn(-c2ccccc2)c(C)c1/C=N/n1c(-c2ccncc2)n[nH]c1=S | 14 | 19 | nt | -13 | 4 | -1 | nt
CC1CCCN(c2ccc(N)cc2C(N)=O)C1 (configuration not stated) | 13 | 11 | -3 | 1 | -2 | 1 | nt
CCNC(=S)NNC(=O)c1ccccc1OC(F)F | 7 | 13 | -1 | 33 | 2 | 9 | nt
Cc1ccccc1-c1noc(C2CCCCC2)n1 | 13 | -12 | 3 | 6 | 7 | 3 | nt
CS(=O)(=O)c1cccc(C(=O)OCC(=O)NCc2cccs2)c1 | 5 | -3 | -2 | nt | 72* | 3 | -8
COc1cc2c(cc1NC(=O)COC(=O)Cn1cnc3ccccc31)oc1ccccc12 | 26 | 40 | -4 | 31 | 41* | -8 | -11
SMILES | tim10-1 inh | NLRP3 yeast inh | V-ATPase pHluor | NALP1 yeast inh | TIM10 inh | tim23-1 inh | tim10 confirm
CCc1ccc2c(c1)C1(C(=O)N2)N2CCCC2C(C(=O)c2ccc3ccccc3c2)C12C(=O)Nc1ccccc12 (configuration not stated) | 38 | 3 | 1 | 27 | 33 | 34 | nt
Nc1nc2ccccc2n1/N=C/c1ccc2c(c1)OCO2 | 1 | 8 | 0 | 2 | 17 | 13 | nt
NC(=O)CC(NC(=O)c1cccc(Br)c1)c1ccc(NCCN2CCOCC2)c([N+](=O)[O-])c1 (configuration not stated) | 7 | -4 | nt | nt | 43* | -5 | -12
NC(=O)C1CCN(c2oc(-c3cccs3)nc2S(=O)(=O)c2ccc(Cl)cc2)CC1 | -5 | 23 | 1 | nt | -2 | -1 | nt
Cc1csc(Nc2nc(N)c(C(=O)Nc3ccccc3)o2)n1 | -17 | 9 | -1 | 25 | 43* | 47 | 30
Cc1ccc(-n2c(C)cc3c2CC(C)(C)CC3=O)cc1C | 32 | 6 | 0 | 4 | 17 | 42 | nt
CCOC(=O)C1CCCN(c2ncnc3c2[nH]c2cccc(OC)c23)C1 (configuration not stated) | nt | nt | nt | -1 | nt | nt | nt
S=C(NCCc1ccccc1)N/N=C/c1cccs1 | 33 | 18 | 1 | nt | 41* | 42 | 38*
Cn1cc(SCC(=O)Nc2ccc3c(c2)OCO3)c2ccccc21 | 25 | 10 | -1 | 0 | 4 | 26 | nt
Cc1cccc(-n2c(-c3csc(C)c3C)n[nH]c2=S)c1 | 39 | 27 | 3 | 22 | 44* | 28 | -20
COc1ccc(/C=N/NC(=O)c2ccoc2C)cc1COc1ccc(Cl)cc1 | 37 | 0 | 4 | 6 | 51* | 25 | 5
CC(C)(C)c1ccccc1NC(=S)NC1CCCC1 | 32 | 39 | 2 | 19 | 23 | 39 | nt
Cc1ccc(C)c(NC(=O)CCC(=O)NNC(=O)COc2cc(C)ccc2C)c1 | 3 | 2 | 3 | 9 | 8 | 5 | nt
